PubChem BioAssay (EPA / NIEHS)
The source holds several records for some structures; these can differ, active in one and inactive in another. Activity calls are given as the source filed them. How the source made its calls: active means hit-call score of the fitted dose curve at least 0.9, where 1 is the maximum; inactive means score below 0.9.

Columns and labels:
[1] = CCTE_Shafer_MEA_acute_per_burst_spike_number_mean: CCTE's Neural Acute Assay for Average Number of Spikes Per Burst, Shafer Lab (AID 2284015);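 further: hits are decreases in mean spikes per burst versus baseline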
Summary of the method: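 We recorded spontaneous network firing of rat cortical neurons for 40 min before and 40 min during exposure to compound at 0.03-40 uM, at 37 C. Spikes were detected adaptively at 8x rms noise, and the change in average spikes per burst was fitted against DMSO.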

[2] = CCTE_Shafer_MEA_acute_interburst_interval_mean: CCTE's Neural Acute Assay for Mean Interburst Interval, Shafer Lab (AID 2284016);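 further: percent change of mean interburst interval versus each well's own pre-dose baseline; curves fitted for decrease in interburst interval relative to DMSO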
Summary of the method: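 MEA recording of spontaneous network bursting in primary rat cortical cultures; mean interburst interval was compared before and after a 40-min compound exposure (0.03-40 uM) and expressed as percent change, relative to DMSO.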

[3] = CCTE_Shafer_MEA_acute_burst_percentage_mean: CCTE's Neural Acute Assay for Percentage of Spikes in a Burst, Shafer Lab (AID 2284017);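 on AC50: curve fitted for loss of signal so potency reflects decreased burst percentage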
Summary of the method: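 Compounds were tested at 0.03-40 uM on primary rat cortical neuron networks grown over microelectrodes, with at least three wells per compound. Spontaneous firing was recorded for 40 min before and 40 min after dosing, and the change in burst percentage was computed per well.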

[4] = CCTE_Shafer_MEA_acute_burst_percentage_std: CCTE's Neural Acute Assay for Standard Deviation of Burst Percentage, Shafer Lab (AID 2284018);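 further: fitted in the negative direction so actives lower burst percentage SD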
Summary of the method: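 Rat primary cortical neurons on 48-well MEAs, DIV 13 or 15, 37 C. 40-min baseline then 40-min recording with compound (0.03-40 uM); well-level SD of per-electrode burst spike percentage, expressed as percent change from baseline.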

[5] = CCTE_Shafer_MEA_acute_per_network_burst_spike_number_mean: CCTE's Neural Acute Assay for Average Number of Spikes in a Network Burst, Shafer Lab (AID 2284019);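 on AC50: curve fitted for loss of signal so actives reduce spikes per network burst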
Summary of the method: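 Rat cortical cultures, DIV 13/15; spike threshold 8x rms noise, 300-5000 Hz band-pass, 12.5 kHz sampling; wells need >/= 10 active electrodes. Compound 0.03-40 uM, 40 min, 37 C; % change vs own baseline, DMSO negative control.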

[6] = CCTE_Shafer_MEA_acute_per_network_burst_spike_number_std: CCTE's Neural Acute Assay for Standard Deviation of Number of Spikes in a Network Burst, Shafer Lab (AID 2284020);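 further: fitted for decrease in spike-number SD versus DMSO so actives lower it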
Summary of the method: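 Rat cortical cultures, DIV 13/15, 37 C; 20-min stabilisation, 40-min baseline, compound 0.03-40 uM, 40-min re-record. Spikes detected at 8x rms noise (300-5000 Hz band-pass). Readout: % change from baseline in per-burst spike-number SD.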

[7] = CCTE_Shafer_MEA_acute_per_network_burst_electrodes_number_mean: CCTE's Neural Acute Assay for Mean Number of Electrodes in a Network Burst, Shafer Lab (AID 2284021);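 further: curves fitted for decreases only so hits reduce electrodes per burst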
Summary of the method: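 Readout: % change in mean electrodes active per network burst, post- vs pre-treatment, each well. Spikes detected at 8x rms noise after 300-5000 Hz band-pass; rat cortical cultures, DIV 13/15, compounds 0.03-40 uM, DMSO baseline.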

[8] = CCTE_Shafer_MEA_acute_network_burst_percentage: CCTE's Neural Acute Assay for Percentage of Network Bursts, Shafer Lab (AID 2284022);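 further: curves fitted for loss so actives lower network burst percentage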
Summary of the method: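 Rat cortical cultures, DIV 13/15; 20 min equilibration, 40 min baseline, compound 0.03-40 uM, 40 min recording, 37 C. Spikes: 300-5000 Hz band-pass, threshold 8x rms noise. Readout: % change in network-burst spike fraction; loss direction vs DMSO.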

[9] = CCTE_Shafer_MEA_acute_cross_correlation_area: CCTE's Neural Acute Assay for Area of Cross Correlation, Shafer Lab (AID 2284024);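 further: area under pooled inter-electrode spike cross-correlation near zero lag as percent change from own baseline; curves fitted for loss of cross-correlation area so actives lower synchrony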
Summary of the method: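 Rat cortical cultures, DIV 13/15, MEA; spikes detected at 8x rms noise (300-5000 Hz band-pass). Compound 0.03-40 uM, ≥3 wells each. Readout: % change in pooled inter-electrode cross-correlation area vs own baseline; DMSO negative control.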

Measured: AC50

CC(C)C1(C)N=C(c2ncccc2C(=O)O)NC1=O (configuration not stated)
inactive: all assays above

COP(=S)(OC)SCn1nnc2ccccc2c1=O
active: [5] 24.1 µM
inactive: [1] | [2] | [3] | [4] | [5] | [6] | [7] | [8] | [9]

CC(C)N1C(=O)N(c2ccccc2)CSC1=NC(C)(C)C
inactive: [2] | [4] | [9]
active: [1] 20 µM | [3] 20 µM | [5] 13.5 µM | [6] 17.6 µM | [7] 17.4 µM | [8] 26.5 µM

O=C(Nc1ccccc1-c1ccc(Cl)cc1)c1cccnc1Cl
active: [3] 28.5 µM
inactive: all other assays above

CCOP(=O)(OCC)Oc1nc(Cl)c(Cl)cc1Cl
inactive: [2] | [6] | [8] | [9]
active: [1] 0.00298 µM | [3] 34.9 µM | [4] 32.5 µM | [5] 0.00674 µM | [7] 0.0114 µM

CCOc1nc(F)cc2nc(S(=O)(=O)Nc3c(Cl)cccc3Cl)nn12
inactive: all assays above

Cn1c(-c2ccccc2)cc(-c2ccccc2)[n+]1C
active: [3] 31.4 µM | [7] 20 µM | [8] 28 µM
not listed: [2]
inactive: all other assays above

CCOc1cc(C(C)(C)C)ccc1C1COC(c2c(F)cccc2F)=N1 (configuration not stated)
active: [3] 20 µM | [6] 29 µM | [7] 4.3 µM | [8] 20 µM
inactive: all other assays above
